Screening results as filed in PubChem.
KCNQ2 pot = enhances the rat KCNQ2 potassium channel; O88943; CHO-K1 KCNQ2, FluxOR thallium flux fluorescence; hits give high values; B-score at 10 µM; hit rate 0.54% among 310,000;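 active = fluorescence ratio B-score at least 3 SD of library B-scores, with initial fluorescence B-score within 3 of them, cut at about 5.3 in these data; same plate scores as AID 2156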;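 note: B-score of peak minus minimum over baseline fluorescence ratio after K+ and Tl+ stimulus; positive B-score means potentiation of KCNQ2 with more thallium influx and brighter signal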
KCNQ2 block = KCNQ2 (rat) channel inhibition; CHO-K1 KCNQ2, FluxOR thallium flux, 20 min; hits give low values; B-score at 10 µM; hit rate 1.1% among 310,000;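 active = fluorescence ratio B-score at most minus 3 library SDs, with starting brightness B-score within 2 library SDs, cut at about -5.5 in these data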
* marks the source's active call; other numbers are inactive results; i = inactive; . = not tested or not shown. Sampled rows, rich in hits. Any-hit rate of the full collection: about 1.6%.

SMILES	KCNQ2 pot	KCNQ2 block
CC(C)C(=O)N1CCN(c2ccccc2NC(=O)c2cccc3ccccc23)CC1	-7.29	-7.29*
O=C(COC(=O)C1CC(=O)N(Cc2ccccc2)C1)c1ccc(Br)cc1 (stereo not drawn)	.	i
O=C(CSC1CCCCC1)Nc1ccccc1Br	6.89*	i
O=C(COc1cc(O)c2c(=O)cc(-c3ccccc3)oc2c1)c1ccccc1	-5.86	-5.86*
Cn1c(CSc2ccccc2)c(C#N)c2ccccc21	0.32	i
O=C(NNC(=O)c1ccccc1Cl)c1ccccc1Cl	0.96	i
O=C(Nc1cccnc1Oc1ccc(Cl)cc1)c1cccc2ccccc12	-5.99	-5.99*
O=C(NCc1ccco1)c1cc2cc(Br)ccc2o1	.	i
COc1ccc(C(=O)Nc2ccc(S(=O)(=O)N(C)c3ccccc3)cc2)cc1	0.22	i
c1ccc(OCCOCCN2CCc3ccccc3C2)cc1	0.27	i
NS(=O)(=O)c1ccc(CCNC(=O)C(=O)C2C(=O)Nc3ccccc32)cc1 (stereo not drawn)	.	i
C/C(=N/Nc1nc(C)cc(-c2ccccc2)n1)c1ccco1	1.71	i
O=C(COc1ccccc1Cl)Nc1ccccc1C(=O)N1CCCCC1	-5.99	-5.99*
CCC(C)NS(=O)(=O)c1ccc(OC)c(Cl)c1Cl (stereo not drawn)	.	i
O=C(/C=C/c1cccs1)c1cc(Br)ccc1OC(=O)N1CCOCC1	-6.81	-6.81*
CCN1C(=O)C(CC(=O)Nc2ccc(OC)cc2)N(CCc2ccc(F)cc2)C1=S (stereo not drawn)	-7.53	-7.53*
CCc1nnc(NC(=O)CSc2n[nH]c(-c3ccccc3O)n2)s1	0.06	i
CCCNC(=O)CCn1cc(-c2ccc(OC)cc2)nc1-c1ccncc1	1.11	i
CC12CCC(C/C1=N\N=C1\NC(=O)/C(=C\c3ccc(Cl)cc3)S1)C2(C)C (stereo not drawn)	13*	i
Cc1cccc(Oc2ccccc2NC(=O)CN2C(=O)NC3(CCCC3)C2=O)c1	4.37	i
Cc1cccc(OCC(O)CN2CCNCC2)c1 (stereo not drawn)	0.24	i
COC(=O)C1=C(C(=O)OC)[C@@H]2N(C)c3ccc(OC)cc3[C@@]23C[C@@H](C(=O)OC)N=C3N1	0.72	i
Cc1ccc(NC(=O)CSc2nnc(CNC(=O)c3cccs3)o2)c(C)c1	.	i
O=c1c2cc3c(=O)n(-c4ccccc4O)c(=O)c3cc2c(=O)n1-c1ccccc1O	.	i
CC(=O)Nc1ccc(CN2CCCC(C(=O)c3cccc(C(F)(F)F)c3)C2)cc1 (stereo not drawn)	.	i
SMILES	KCNQ2 pot	KCNQ2 block
CC(C)[N+]1=C2C=CC=CC=C2SC12C([N+](=O)[O-])=CC(=[N+]([O-])[O-])C=C2[N+](=O)[O-] (stereo not drawn)	.	i
CCOc1ccccc1C1C(C(=O)Nc2ccccc2OC)=C(C)Nc2nnnn21 (stereo not drawn)	0.45	i
CCOC(=O)CN(C)C(=O)C1CCCN1C(=O)OC(C)(C)C (stereo not drawn)	.	i
CC(C)CNC(=O)COC(=O)C1c2ccccc2Oc2ccccc21	0.37	i
COc1cccc(-c2nc(N3CCN(C)CC3)c3ccccc3n2)c1O	.	i
Cc1c(Br)c([N+](=O)[O-])nn1C(C)C(=O)N1CCCc2ccccc21 (stereo not drawn)	0.15	i
Cc1cccc(N2CCN(C(=O)CSCc3c(C)noc3C)CC2)c1C	-6	-6*
CCn1c(N)[n+](CC(=O)Nc2ccc(SC(F)F)cc2)c2ccccc21	.	i
O=C(Nc1cccc(Cl)c1N1CCCC1)c1cc2ccccc2o1	-6.23	-6.23*
CN(Cc1ccccc1)C(=O)c1nc2ccccn2c1CN1CCc2sccc2C1	-5.89	-5.89*
CCOC(=O)c1sc(-c2ccc(Cl)cc2Cl)nc1O	.	i
O=C(c1nc2ccccn2c1CN1CCCC(c2nc3ccccc3o2)C1)N1CCCC1 (stereo not drawn)	1.04	i
Clc1ccc(/C=N/Nc2nnc(-c3ncc[nH]3)c3ccccc23)cc1	-5.71	-5.71*
CC(C)Cc1nc(N2CCN(C(=O)C(C)C)CC2)c(C#N)c2c1CCC2	-6.45	-6.45*
CC(C)c1ccc(COc2ccc(C(=O)N3CCOCC3)cc2)cc1	.	i
COC(=O)c1ccc(-n2nnnc2SCC(=O)Nc2ccccc2F)cc1	1.12	i
CC(C)Cn1c(=O)c2ccccc2n2c(CCC(=O)NCC3CCCO3)nnc12 (stereo not drawn)	.	i
CCOc1ccc(S(=O)(=O)N(C)c2ccc(OCC(=O)Nc3nc4ccccc4s3)cc2)cc1	-5.94	-5.94*
CC(=O)c1cc(Cl)ccc1OC(=O)c1ccco1	1.46	i
CC(C)[C@H](N)C(=O)NC[C@H]1CC[C@H](C(=O)N[C@@H](Cc2ccccc2)C(=O)O)CC1	1.62	i
CCOC(=O)C1(CC2CC2)CCN(C(=O)c2cc(C3CC3)nc3ccccc23)CC1	.	i
CCN1CCN(C(=O)c2cc(-c3cccnc3)nc3ccc(Br)cc23)CC1	-8.31	-8.31*
CCCCNC(=O)CN1C(=O)NC2(CCCc3ccccc32)C1=O (stereo not drawn)	.	i
Cc1occc1C(=O)Nc1cccc(Cl)c1Cl	0.31	i
Oc1c(Cl)cc(CN2CCCCC2)c2cccnc12	.	i
SMILES	KCNQ2 pot	KCNQ2 block
Cc1ccc(-n2c(-c3ccccc3)c[n+]3c2CCc2ccccc2-3)c(C)c1	.	i
COC(=O)CNC(c1ccccc1)c1cc(C)ccc1NS(=O)(=O)c1ccc(C)cc1 (stereo not drawn)	.	i
CC12CCC(=O)N1C(C(=O)Nc1cc(C(F)(F)F)ccc1N1CCCCC1)CS2 (stereo not drawn)	-6.05	-6.05*
CN(C1=C(NC(=O)c2ccc(Cl)cc2)C(=O)c2ccccc2C1=O)c1ccccc1	-6.33	-6.33*
Cc1cc(Cl)c(S(=O)(=O)NC2CCCC2)cc1OCC(=O)NC1CCCCC1	0.41	i
O=S(=O)(Nc1cccc(-c2cn3c(n2)SCC3)c1)c1ccccc1	.	i
O=C(NNC(=O)c1ccc(Cl)c(Cl)c1)c1cccnc1	.	i
COC(=O)CNC(c1ccccc1)c1cc(C)ccc1NC(=O)CNC(=O)OCc1ccccc1 (stereo not drawn)	-5.78	-5.78*
CC(=O)c1ccc(NS(=O)(=O)c2cccc(C)c2)cc1	0.35	i
COc1ccccc1Nc1nc(-c2cccc([N+](=O)[O-])c2)cs1	1.61	i
O=C(COC(=O)c1ccccc1Nc1ccccc1)Nc1ccccc1	5.81*	i
O=C(NCC1CCCN(Cc2ccc3nonc3c2)C1)c1cccc(C(F)(F)F)c1 (stereo not drawn)	-5.69	-5.69*
Cc1sc(NC(=O)CCl)c(C(=O)c2ccccc2)c1C	0.96	i
COc1ccc(NC(=O)C(=O)NNC(=O)COc2ccc(OC)cc2)cc1	1.84	i
Cc1cc(C(C)(C)C)oc1C(=O)N(CC(=O)NC1CCCC1)c1c(C)cccc1C	-7	-7*
COc1cccc(C(=O)Nc2cccc3ccccc23)c1	.	i
CCCN1CCC(NCC(C)c2ccccc2)CC1 (stereo not drawn)	0.07	i
CCCCc1ccc(NC(=O)CC(C)(C)C)cc1	14*	i
CC(C)(C)C(=O)Nc1c2c(nn1-c1ccc(F)cc1)CSC2	0.03	i
Cc1cc(C)nc(CCNC(=O)c2cc(COc3ccccc3)on2)n1	0.55	i
COc1cc(OC)cc(C(=O)Nc2nc(CC(=O)NC(C)c3ccccc3)cs2)c1 (stereo not drawn)	-6.28	-6.28*
O=C(c1ccccc1)N1CCN(c2ccc(Cl)cc2)CC1	.	i
COc1ccc(OC)c(C(=O)c2c(C)oc3cc([N+](=O)[O-])c(O)c([N+](=O)[O-])c23)c1	0.84	i
